PubChem BioAssay (NCI)
This is part of a sample that, as a whole, favours compounds with a hit. Of some 83,000 tested, about 20% had one in any assay.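 Activity criterion: percent growth below 10, measured after cells in 96-well plates were exposed to a single compound concentration for 48 hours.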 Values without a mark were called inactive. Calls of active or inactive are those of the source.

How the values were obtained:
Assay in all cases: NCI-60 one-dose screen, 48 h (100 = growth as untreated, 0 = no growth, -100 = all killed)
Settings in all cases: 10 µM unless noted
SR leukemia = test system: SR leukemia
RPMI-8226 leukemia = test system: RPMI-8226 leukemia
OVCAR-8 ovarian = test system: OVCAR-8 ovarian
OVCAR-5 ovarian = test system: OVCAR-5 ovarian
OVCAR-4 ovarian = test system: OVCAR-4 ovarian
SK-OV-3 ovarian = test system: SK-OV-3 ovarian
IGROV1 ovarian = test system: IGROV1 ovarian
OVCAR-3 ovarian = test system: OVCAR-3 ovarian
NCI/ADR-RES ovarian = test system: NCI/ADR-RES ovarian
T-47D breast = test system: T-47D breast
SW-620 colon = test system: SW-620 colon
MCF7 breast = test system: MCF7 breast
HCT-116 colon = test system: HCT-116 colon
HCC-2998 colon = test system: HCC-2998 colon
KM12 colon = test system: KM12 colon
HS 578T breast = test system: HS 578T breast
BT-549 breast = test system: BT-549 breast
MDA-MB-435 melanoma = test system: MDA-MB-435 melanoma

Row | SMILES | growth (SR leukemia) | growth (RPMI-8226 leukemia) | growth (OVCAR-8 ovarian) | growth (OVCAR-5 ovarian) | growth (OVCAR-4 ovarian) | growth (SK-OV-3 ovarian) | growth (IGROV1 ovarian) | growth (OVCAR-3 ovarian) | growth (NCI/ADR-RES ovarian) | growth (T-47D breast) | growth (SW-620 colon) | growth (MCF7 breast) | growth (HCT-116 colon) | growth (HCC-2998 colon) | growth (KM12 colon) | growth (HS 578T breast) | growth (BT-549 breast) | growth (MDA-MB-435 melanoma)
1 | COc1ccc(-c2nn(-c3ccc(NC(=O)c4ccc(Cl)c(C(F)(F)F)c4)cc3)cc2-c2ccncc2)cc1Cl | 7.78% (active) | -38.2% (active) | 46.5% | 46.5% | 93.9% | 58.1% | 44.8% | 24% | 35.7% | 46.1% | 16% | 22.5% | 15.8% | 9.69% (active) | 14.8% |  |  | 
2 | COc1ccccc1N1CCN(CCCOc2ccc(OCCCN3CCN(c4ccccc4OC)CC3)c(C(=O)c3cc(OC)c(OC)c(OC)c3)c2)CC1 | 99.7% | 155% | 105% | 109% | 109% | 100% | 122% |  | 105% | 104% | 102% | 95.1% | 111% | 107% | 113% | 106% | 96.3% | 122%
3 | O=C(NCCNc1nccc(-c2c(-c3cccc(O)c3)nc3sccn23)n1)c1cc(N2CCOCC2)cc(C(F)(F)F)c1 | 97.3% | 67% | 78.1% | 101% | 133% | 94% | 80.4% | 107% | 103% |  | 126% | 85.4% | 78.8% | 109% | 97.3% |  | 84.8% | 34.7%
4 | Cc1cn([C@]2(CF)O[C@H](CO)C2C)c(=O)[nH]c1=O (stereo not given in full) | 181% | 150% | 110% | 94.5% | 113% | 122% | -29.1% (active) |  | 113% | 119% | 98.6% | 120% | 100% | 121% | 110% | 110% | 110% | 133%
5 | O=C(COc1ccc(Cl)cc1Cl)N1N=C(c2ccc(Cl)cc2Cl)CC1(O)c1cc(F)c(Cl)cc1Cl (stereo not given) | 23.2% | 144% | 93.2% | 105% | 116% | 110% | 69.7% |  | 106% | 98.8% | 116% | 95.6% | 95% | 124% | 117% | 122% | 111% | 107%
6 | COc1ccccc1N1CCN(CC(O)COc2c(Br)c(Br)c(Br)c3c2OC(C)(C)C3)CC1 (stereo not given) | -50.4% (active) | 1.1% (active) | 62.2% | 61.2% | 30.4% | 84.2% | -19.7% (active) |  | 45.7% | 39.8% | 33.3% | 26.8% | 27.4% | 39.9% | 35.7% | 67.3% | 98.6% | 37.2%
7 | CCN(CC)c1ccc(C2CC(c3cc(OC)c(OC)c(OC)c3)=NN2)cc1 (stereo not given) | -10.8% (active) | -13.1% (active) | 6.48% (active) | 40.6% | 37.2% | 5.94% (active) | 17.7% |  | -37% (active) | 29.9% | 18.4% | 6.88% (active) | 9.61% (active) | 21.2% | 11.1% | -13.3% (active) | -2.69% (active) | 21.6%
8 | Cn1c2ccccc2c2ssc(=S)c21 | 103% | 124% | 102% | 99.7% | 89.5% | 119% | -26.5% (active) |  | 86.8% | 87.3% | 105% | 92.9% | 101% | 101% | 99.7% | 70.3% | 110% | 91.7%
9 | COc1cc(-c2nc3ccccc3s2)ccc1OCc1nc2n(n1)S(=O)(=O)c1ccccc1N2c1ccccc1 | 23.7% | 88.9% | 103% | 104% | 102% | 110% | 56.1% |  | 107% | 101% | 102% | 105% | 99.5% | 129% | 101% | 97% | 104% | 107%
10 | C[C@H]1C=C(C[C@@H](O)CC#CC#CCCCCC[C@@H](O)[C@H]2CCC(=O)O2)C(=O)O1 | 121% | 114% | 110% | 95.6% | 105% | 95.5% | 54.1% |  | 95.5% | 92.8% | 103% | 115% | 83.2% | 105% | 110% | 117% | 112% | 111%
11 | COc1cc2c(cc1OCCCCC(=O)Nc1ccc(-c3nc4ccccc4s3)cc1)N=C[C@@H]1CCCN1C2=O | -55.4% (active) | -58.3% (active) | -8.71% (active) | 4.91% (active) | -11.9% (active) | 22.4% | -17.1% (active) |  | 67.6% | 14.7% | -16.9% (active) | 1.14% (active) | 5.56% (active) | -62% (active) | -58.7% (active) | -37.5% (active) | -76.4% (active) | -70.8% (active)
12 | O=C(Nc1ccc(-n2cc(-c3ccncc3)c(-c3ccc(O)c(Cl)c3)n2)cc1)c1cc(Cl)cc(Cl)c1 | 14.8% | -19.5% (active) | 30.3% | 71.4% | 78.1% | 70.2% | 43.2% | 27% | 28.7% |  | 33.6% | 33.3% | 17.6% | 39.3% | 24.3% |  | 25.8% | 21.5%
13 | CCC1S/C(=N\N=C(/C)c2cccs2)N(c2ccccc2)C1=O (stereo not given) | 32.6% | 110% | 97.3% | 111% | 99.7% | 121% | -27.2% (active) |  | 99% | 90.6% | 96.1% | 84.5% | 90.2% | 121% | 115% | 123% | 112% | 117%
14 | O=C(Nc1cccc(-n2ccc3c(NC(=O)c4ccccc4)nccc32)c1)Nc1ccc(Cl)c(C(F)(F)F)c1 | -11.6% (active) | -35% (active) | 4.34% (active) | 27.6% | 73.7% | 7.74% (active) | 16.7% | -21.1% (active) | -10.9% (active) |  | 25.2% | 19.5% | 3.34% (active) | 17.2% | -16.4% (active) |  | -5.15% (active) | -15.4% (active)
15 | NN=C(c1ccc(Cl)cc1)c1ccc(Cl)cc1 | 104% | 102% | 104% | 95% | 103% | 105% | 119% | 107% | 108% | 108% | 101% | 99.6% | 98.4% |  | 92.9% |  |  | 97.1%
16 | CN1CCN(Cn2nc(-c3cc(Cl)cc(Cl)c3Cl)n(/N=C/c3ccc(Cl)cc3)c2=S)CC1 | 38.7% | 96.3% | 93.5% | 96.3% | 94.5% | 101% | 108% |  | 96.6% | 94.9% | 110% | 95.5% | 89.4% | 103% | 107% | 112% | 102% | 107%
